# Results reported in paper PMC7862700, “An all-to-all approach to the identification of sequence-specific readers for epigenetic DNA modifications on cytosine”.
# Columns and labels:
# Test in all cases: DAPPL (digital affinity profiling via proximity ligation, sequencing); 10 mM Tris-HCl pH 7.5, 50 mM NaCl, 1 mM DTT, 4% glycerol, room temperature, 30 min; GST-TFs on glutathione beads, 16-mer random dsDNA library, 0.1% formaldehyde crosslink after washing; high values mean tight binding
# [1] = target: T1, FEV (Homo sapiens, UniProt Q99581 1-238); conditions: protein: recombinant; tags: N-terminal GST; dsDNA, one strand shown
# T1 sequence: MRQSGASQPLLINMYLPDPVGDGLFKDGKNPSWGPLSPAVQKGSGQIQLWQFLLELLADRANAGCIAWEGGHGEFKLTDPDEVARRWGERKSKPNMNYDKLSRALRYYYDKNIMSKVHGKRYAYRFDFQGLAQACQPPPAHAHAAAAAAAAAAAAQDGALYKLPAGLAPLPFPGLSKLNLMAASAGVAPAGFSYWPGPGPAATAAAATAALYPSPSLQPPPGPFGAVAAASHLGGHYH
# Method in brief: (§1)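 A tag-only sample was pooled with DNA-barcoded human transcription factors that had been expressed in yeast as GST fusions and captured on glutathione beads. The pools were incubated for 30 min at room temperature with 200 nmole of a random double-stranded 16-mer DNA library in Tris/NaCl/DTT/glycerol buffer, then washed, crosslinked with 0.1% formaldehyde, proximity-ligated (BsaI/T4 ligase, 1 h, 37 °C), PCR-amplified and sequenced on an Illumina NextSeq500. Binding signal is each hexamer's read frequency for a factor divided by its frequency for the tag-only sample.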
# [2] = target: ETV5 (Homo sapiens, UniProt P41161 1-510); conditions: protein: recombinant; tags: N-terminal GST; dsDNA, one strand shown
# Sequence of ETV5 (P41161 whole entry): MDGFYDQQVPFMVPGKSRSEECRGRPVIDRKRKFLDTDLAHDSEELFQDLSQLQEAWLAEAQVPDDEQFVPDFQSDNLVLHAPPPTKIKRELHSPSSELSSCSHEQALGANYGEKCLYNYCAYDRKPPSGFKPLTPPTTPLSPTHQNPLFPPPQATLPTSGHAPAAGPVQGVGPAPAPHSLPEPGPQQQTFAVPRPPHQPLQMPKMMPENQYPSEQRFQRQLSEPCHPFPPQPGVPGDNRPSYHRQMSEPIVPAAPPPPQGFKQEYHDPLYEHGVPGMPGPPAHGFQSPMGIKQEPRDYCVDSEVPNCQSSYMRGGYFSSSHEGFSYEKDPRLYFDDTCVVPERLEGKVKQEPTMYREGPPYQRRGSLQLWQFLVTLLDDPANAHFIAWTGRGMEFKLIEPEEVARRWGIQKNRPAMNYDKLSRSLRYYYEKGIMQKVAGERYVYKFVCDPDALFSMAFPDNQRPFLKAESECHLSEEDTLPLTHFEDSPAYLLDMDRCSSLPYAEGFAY
# Method in brief: as §1
# [3] = target: HSF1 (Homo sapiens, UniProt Q00613 1-529); conditions: protein: recombinant; tags: N-terminal GST; chain copies: 3; dsDNA, one strand shown
# Sequence of HSF1 (Q00613 whole entry): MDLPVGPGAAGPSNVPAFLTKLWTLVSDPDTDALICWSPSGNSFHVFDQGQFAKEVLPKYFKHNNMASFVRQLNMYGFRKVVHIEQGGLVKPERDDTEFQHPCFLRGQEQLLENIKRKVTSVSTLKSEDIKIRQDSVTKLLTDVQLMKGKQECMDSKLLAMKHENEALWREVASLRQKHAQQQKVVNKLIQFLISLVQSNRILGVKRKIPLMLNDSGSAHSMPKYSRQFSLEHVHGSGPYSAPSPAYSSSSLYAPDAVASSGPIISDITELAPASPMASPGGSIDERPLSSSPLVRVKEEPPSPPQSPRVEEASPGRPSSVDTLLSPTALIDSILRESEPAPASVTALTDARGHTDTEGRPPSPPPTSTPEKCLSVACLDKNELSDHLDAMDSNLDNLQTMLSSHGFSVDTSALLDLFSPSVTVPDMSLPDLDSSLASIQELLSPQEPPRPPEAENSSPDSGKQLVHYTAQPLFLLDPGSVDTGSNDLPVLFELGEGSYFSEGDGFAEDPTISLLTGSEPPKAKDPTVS
# Method in brief: as §1
# [4] = target: T2, SPIC (Homo sapiens, UniProt Q8N5J4 1-248); conditions: protein: recombinant; tags: N-terminal GST; dsDNA, one strand shown
# T2 sequence: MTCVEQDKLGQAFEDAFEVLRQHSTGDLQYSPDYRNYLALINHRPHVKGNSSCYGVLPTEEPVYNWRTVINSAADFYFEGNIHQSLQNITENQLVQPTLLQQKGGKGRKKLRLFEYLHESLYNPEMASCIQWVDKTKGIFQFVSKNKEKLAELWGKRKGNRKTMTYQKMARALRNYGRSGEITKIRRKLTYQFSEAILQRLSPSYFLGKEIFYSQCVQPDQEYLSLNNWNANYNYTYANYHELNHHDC
# Method in brief: as §1
# [5] = target: ELF4 (Homo sapiens, UniProt Q99607 1-663); conditions: protein: recombinant; tags: N-terminal GST; dsDNA, one strand shown
# Sequence of ELF4 (Q99607 whole entry): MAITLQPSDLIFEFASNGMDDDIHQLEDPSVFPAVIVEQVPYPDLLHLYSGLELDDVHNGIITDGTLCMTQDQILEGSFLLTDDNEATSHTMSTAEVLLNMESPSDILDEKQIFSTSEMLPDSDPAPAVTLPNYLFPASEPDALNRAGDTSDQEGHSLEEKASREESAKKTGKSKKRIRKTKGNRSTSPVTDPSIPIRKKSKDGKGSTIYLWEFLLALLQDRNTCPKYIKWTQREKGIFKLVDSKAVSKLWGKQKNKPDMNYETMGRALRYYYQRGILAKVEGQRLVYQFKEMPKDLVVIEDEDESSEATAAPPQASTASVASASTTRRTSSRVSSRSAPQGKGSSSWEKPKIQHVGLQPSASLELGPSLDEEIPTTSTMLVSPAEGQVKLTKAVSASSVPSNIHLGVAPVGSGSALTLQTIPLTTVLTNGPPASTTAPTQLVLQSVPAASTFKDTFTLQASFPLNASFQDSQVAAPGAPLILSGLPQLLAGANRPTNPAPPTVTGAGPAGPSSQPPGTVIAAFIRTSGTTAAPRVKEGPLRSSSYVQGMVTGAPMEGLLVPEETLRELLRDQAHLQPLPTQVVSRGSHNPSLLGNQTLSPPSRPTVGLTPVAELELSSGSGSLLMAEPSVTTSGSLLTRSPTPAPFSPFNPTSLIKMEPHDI
# Method in brief: as §1
# [6] = target: T3, ELK4 (Homo sapiens, UniProt P28324-2 1-405); conditions: protein: recombinant; tags: N-terminal GST; dsDNA, one strand shown
# T3 sequence: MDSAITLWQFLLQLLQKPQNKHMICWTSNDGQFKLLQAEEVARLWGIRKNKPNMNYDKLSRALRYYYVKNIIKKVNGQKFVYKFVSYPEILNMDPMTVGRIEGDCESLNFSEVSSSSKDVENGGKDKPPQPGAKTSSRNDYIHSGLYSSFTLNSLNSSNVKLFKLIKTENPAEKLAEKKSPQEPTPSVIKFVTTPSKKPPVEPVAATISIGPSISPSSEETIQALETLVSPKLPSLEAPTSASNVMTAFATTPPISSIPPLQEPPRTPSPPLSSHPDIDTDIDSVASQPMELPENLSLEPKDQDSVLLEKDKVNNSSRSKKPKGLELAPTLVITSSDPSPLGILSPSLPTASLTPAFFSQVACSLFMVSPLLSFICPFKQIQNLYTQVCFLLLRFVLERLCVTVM
# Method in brief: as §1
# [7] = target: T4, ETV2 (Homo sapiens, UniProt O00321 1-342); conditions: protein: recombinant; tags: N-terminal GST; dsDNA, one strand shown
# T4 sequence: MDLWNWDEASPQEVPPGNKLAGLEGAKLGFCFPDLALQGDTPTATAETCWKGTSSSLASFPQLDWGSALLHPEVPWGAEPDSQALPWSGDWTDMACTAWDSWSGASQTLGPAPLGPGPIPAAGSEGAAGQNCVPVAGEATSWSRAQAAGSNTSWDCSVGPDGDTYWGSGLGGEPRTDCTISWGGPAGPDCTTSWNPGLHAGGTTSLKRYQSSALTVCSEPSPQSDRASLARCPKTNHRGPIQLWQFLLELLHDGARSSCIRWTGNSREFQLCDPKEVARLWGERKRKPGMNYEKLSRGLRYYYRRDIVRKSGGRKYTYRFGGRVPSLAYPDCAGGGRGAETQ
# Method in brief: as §1
# [8] = target: T5, ELF3 (Homo sapiens, UniProt P78545 1-371); conditions: protein: recombinant; tags: N-terminal GST; dsDNA, one strand shown
# T5 sequence: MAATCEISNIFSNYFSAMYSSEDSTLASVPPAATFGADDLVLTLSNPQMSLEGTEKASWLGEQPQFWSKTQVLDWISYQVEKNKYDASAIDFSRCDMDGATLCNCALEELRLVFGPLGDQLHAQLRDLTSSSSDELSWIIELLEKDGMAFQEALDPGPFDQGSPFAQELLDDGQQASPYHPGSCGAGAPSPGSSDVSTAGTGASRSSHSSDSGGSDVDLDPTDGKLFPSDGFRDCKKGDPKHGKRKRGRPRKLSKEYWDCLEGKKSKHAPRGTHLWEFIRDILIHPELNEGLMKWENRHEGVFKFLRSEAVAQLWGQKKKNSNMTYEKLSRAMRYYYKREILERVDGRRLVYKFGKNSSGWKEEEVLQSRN
# Method in brief: as §1
# [9] = target: ETV1 (Homo sapiens, UniProt P50549 1-477); conditions: protein: recombinant; tags: N-terminal GST; dsDNA, one strand shown
# Sequence of ETV1 (P50549 whole entry): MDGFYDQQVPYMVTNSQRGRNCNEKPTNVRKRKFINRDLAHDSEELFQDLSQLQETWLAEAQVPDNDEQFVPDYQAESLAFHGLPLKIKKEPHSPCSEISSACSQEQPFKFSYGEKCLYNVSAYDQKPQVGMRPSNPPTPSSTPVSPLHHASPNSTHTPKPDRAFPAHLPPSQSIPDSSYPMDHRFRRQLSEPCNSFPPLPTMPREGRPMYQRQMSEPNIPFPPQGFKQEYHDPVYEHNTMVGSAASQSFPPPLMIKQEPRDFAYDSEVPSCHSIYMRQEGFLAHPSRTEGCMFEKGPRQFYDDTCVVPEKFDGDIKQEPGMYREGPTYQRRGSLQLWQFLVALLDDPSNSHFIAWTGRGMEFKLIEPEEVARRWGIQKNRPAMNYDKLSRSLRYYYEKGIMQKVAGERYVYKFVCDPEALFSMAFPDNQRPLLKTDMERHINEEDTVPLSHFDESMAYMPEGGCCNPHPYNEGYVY
# Method in brief: as §1
sequence,measurement,setting,value
ACTGCG,binding signal,[1],"1.26 fold enrichment (6-mer frequency, TF over GST control)"
same,binding signal,[2],"1.21 fold enrichment (6-mer frequency, TF over GST control)"
same,binding signal,[3],"1.06 fold enrichment (6-mer frequency, TF over GST control)"
same,binding signal,[4],"1.14 fold enrichment (6-mer frequency, TF over GST control)"
same,binding signal,[5],"1.28 fold enrichment (6-mer frequency, TF over GST control)"
same,binding signal,[6],"1.06 fold enrichment (6-mer frequency, TF over GST control)"
same,binding signal,[7],"1.42 fold enrichment (6-mer frequency, TF over GST control)"
same,binding signal,[8],"1.16 fold enrichment (6-mer frequency, TF over GST control)"
same,binding signal,[9],"1.27 fold enrichment (6-mer frequency, TF over GST control)"
